# ChEMBL document CHEMBL4513216, “Probing the Open Global Health Chemical Diversity Library for Multistage-Active Starting Points for Next-Generation Antimalarials” (ACS Infect Dis, 2020)
# Out of some 69,000 compounds screened, about 8,600 (12%) showed an effect of 50% or more. The sample as a whole holds a higher share of strong results than the screen did.
# System: Plasmodium berghei
# Test: Screen against P. berghei liver stage (PbLuc), transformed with Luciferase, at 10uM
# Format: functional, HepG2
# Conditions: tested at 10 uM
row,Structure (SMILES),INHIBITION [%]
1,CSc1ccccc1NC(=O)c1ccc(N2CCOCC2)nn1,-117
2,CC(C)NC(=O)c1nc(Cn2c(C(F)F)nc3ccccc32)no1,62.4
3,CCN1CC2(CC1=O)CN(Cc1cnn(C)c1)CCN(C(C)=O)C2 (centres undefined),-2.53
4,CN(Cc1nc(C2CC2)no1)C(=O)C1COc2ccccc2C1 (centres undefined),-9.08
5,Cc1ccc(-c2noc(C(C)NS(C)(=O)=O)n2)cc1 (centres undefined),1.8
6,CC(C)c1ncc(CNC2(c3ccc(Cl)cc3)CC2)cn1,-33.4
7,O=S(=O)(C1CC1)N1C[C@@H]2CN(Cc3ccoc3)CCO[C@@H]2C1,-64.1
8,Cn1cc(N2CC3(COCCN(Cc4ccccn4)C3)OCC2=O)cn1 (centres undefined),-8.54
9,O=c1ccc(S(=O)(=O)N2CCCC2)cn1CC1CCCCO1 (centres undefined),-15
10,CN1CCN(c2ncc3c(c2C(=O)O)CCN(C2CCOC2)C3)CC1 (centres undefined),58.5
11,O=C(C1CCCC1)N1CC2(CCN(C3COC3)CC2)Cc2ccccc21,53.2
12,CC(c1nc(C2CC2)no1)N(C)Cc1ccc(Cl)cc1 (centres undefined),43.1
13,CN(C)C(=O)COc1ccccc1CN1CCCC2(C1)CN(C)C(=O)O2 (centres undefined),57.5
14,CSCc1cc(F)ccc1CNCc1ncc[nH]1,63.3
15,COc1cccc(CCNS(=O)(=O)c2ccc(NC(C)=O)cc2)c1,22.9
16,OCCN1CCC2(CC1)CC(NCc1ccccn1)c1ccccc1O2 (centres undefined),33
17,Cn1cnnc1C1CCCN(C(=O)NCc2ccccc2)C1 (centres undefined),-33.7
18,c1ccn2c(C3CCCN(c4ncnc5c4CCNC5)C3)nnc2c1 (centres undefined),-20.8
19,Cc1nc(C)n(CC2CCCN2Cc2nc(N)c3ccccc3n2)n1 (centres undefined),59.7
20,O=C(NCc1cccnc1N1CCCCC1)c1ccc2cc[nH]c2c1,2.7
21,O=C(c1ccco1)N1CCn2cc(CN3CCCC3)nc2C1,25.2
22,COc1ccc(-c2nc(C(=O)NCC3CCOC3)cs2)cc1OC (centres undefined),34.7

row,Structure (SMILES),INHIBITION [%]
1,O=C(COc1ccc(Cl)cc1)Nc1cnc(N2CCOCC2)nc1,52.7
2,CC(C)[C@H]1CN(C2Cc3ccccc3C2)C[C@@H]1NS(C)(=O)=O,55
3,Cc1ccc(OCCN2CCC(c3nc(C)n4c(C)csc34)CC2)cc1,29.1
4,O=C1NCC(C(=O)Nc2ncc(Cc3ccccc3F)s2)N1 (centres undefined),-17.4
5,O=C(Nc1cc(C(F)(F)F)c[nH]c1=O)C1CCCNC1 (centres undefined),42.6
6,Cc1nc(CN2CCC3(CCCN(Cc4ccncc4)C3)C2=O)cs1 (centres undefined),-36.9
7,COc1ccccc1OCc1cc(C(=O)N2CCN[C@H](C)C2)n[nH]1,51.8
8,Cc1ncsc1-c1nnc(C2CCN(CC3CCCCC3)CC2)o1,-18.4
9,CS(=O)(=O)c1ccc(OCCCN2CCc3cncnc3C2)cc1,31.2
10,COCCn1ccnc1C1CCCN(C(=O)CSc2nnc(C)o2)C1 (centres undefined),20.9
11,CN(CC1(O)CCN(c2ccnc3ccncc23)CC1)C(=O)CCN,-5.78
12,CC(C)N1CC(C(=O)NCc2ccnc(-n3cccn3)c2)CC1=O (centres undefined),-28
13,COc1ccc(CN2C[C@@H]3COC[C@]3(COc3cccnc3)C2)cc1,24
14,OC(COc1ccccc1Br)COC1CCOCC1 (centres undefined),-42.8
15,COc1c(CNCc2cccnc2N2CCN(C)CC2)c(C)nn1C,51.3
16,O=C(Cn1cc(-c2ccccc2)ncc1=O)Nc1nccs1,-13.6
17,CN(C)S(=O)(=O)N1C[C@@H](Oc2ccccn2)[C@H]2OCCC[C@H]21,-4.74
18,CC(=O)N1CCC(C(=O)c2cc(C)cnc2N)CC1,39.2
19,CCN(C(=O)C(C)C)C(c1cccnc1)c1ccc2c(c1)CCO2 (centres undefined),3.87
20,Cc1cc(N2CCCC2c2nc(C)cc(CCC(=O)O)n2)ncn1 (centres undefined),9.93
21,Cc1cc(Cl)ccc1NCC(=O)Nc1cc(C(C)(C)C)no1,24.7
22,COc1ccc(C2=CCN(C(=O)C3CC(=O)N(C4CC4)C3)CC2)cc1 (centres undefined),40.3

row,Structure (SMILES),INHIBITION [%]
1,CCC(=O)c1ccc(OCC(=O)N(C)C(C)c2ccon2)cc1 (centres undefined),20.6
2,O=S(=O)(NCc1cccnc1OC1CCCC1)N1CCCCC1,21.9
3,Cc1csc(NC(=O)C2CSCCC(=O)N2)n1 (centres undefined),24.5
4,CCC=C(C)C(=O)NCc1ccnc(OC2CCOCC2)c1,56
5,Cc1nc(C)n(CC2CCCN2CC(=O)NC2CCOCC2)n1 (centres undefined),38.5
6,Cc1cnn(CCNCc2csc(-c3ccccc3)n2)c1,34.75
7,CCc1oc(C(=O)N(C)Cc2nonc2C)cc1CN(CC)CC,35.7
8,Cn1nc(CNC(=O)CC#N)c2c1CN(CC1CC1)CC2,16.9
9,O=C1CN(C(=O)C2CCCCC2)CC(O)CN1Cc1ccco1 (centres undefined),-11.1
10,CN(CCCNC(=O)N1CCCC1c1ccsc1)c1ccccn1 (centres undefined),52
11,COC(=O)c1ccc(N(C(=O)c2ccncc2)C(C)C)c(C)c1,7.18
12,Cc1nc(CNC(C)c2cccc(N3CCCC3=O)c2)cs1 (centres undefined),22.7
13,N#Cc1ccccc1CN1C[C@H]2CC[C@@H](C1)N(CC1CC1)C2=O,25.1
14,CCCn1nc(C)c(C(=O)N(C)[C@@H]2CC[C@@H](N3CCCC3)[C@@H]2O)c1C,32
15,CCOc1ccc(NC(=O)c2cc3c([nH]c2=O)CCC3)cc1,-29.6
16,CC(C)n1c(=O)c2ccccc2n(CCCN(C)C)c1=O,28.7
17,CN1C(=O)CC(C(=O)O)C12CCN(Cc1ccc(Cl)cc1F)CC2 (centres undefined),7.84
18,O=C(Nc1ccccc1Cl)N1CCN(CC2CC2)[C@@H]2CS(=O)(=O)C[C@@H]21,52.2
19,Cc1nn(Cn2ccc(C(=O)N3CCCCCC3)n2)c(C)c1Cl,26.9
20,O=C1NCCN(C(=O)CN2CCOC2=O)C1c1cccc(F)c1 (centres undefined),32
21,O=C1NC2(CCc3ccccc31)CCN(C(=O)c1cccnc1)C2 (centres undefined),12.085
22,CCc1ccc(C(=O)N2CCC(N(C)C(=O)OC(C)(C)C)C2)o1 (centres undefined),71.2

row,Structure (SMILES),INHIBITION [%]
1,CNc1ncccc1CN1CCN(c2cc(NC3CC3)nc(N)n2)CC1,5.11
2,CC(CS(C)(=O)=O)NC(=O)N1CC2(CCCC2)c2ccccc21 (centres undefined),-16.1
3,CNC(=O)c1cccnc1NCCOc1ccccc1,-81.6
4,CCCn1cc(NC(=O)c2ccc(N(C)CC)cc2)ccc1=O,46.6
5,Cc1cccc(NC(=O)CN(C)C(=O)c2ccc(-n3cccc3)nc2)n1,8.08
6,Cn1cc(CN2CCC[C@]3(C[C@H](Oc4ncccc4F)CO3)C2)cn1,31.5
7,CC1=N[C@@]2(CC[C@@H]3CN(C(=O)Nc4ccc(F)cc4)C[C@@H]32)C(=O)N1C,0.542
8,Cc1cc(N2CCCC2c2nnc3n2CCCCC3)nc(C)n1 (centres undefined),23.6
9,Cc1noc(C)c1CN(C)C(=O)c1n[nH]c(N)c1-c1ccccc1,-3.96
10,c1ccc(OC[C@@H]2CCC[C@@]23CNCCO3)nc1,31.3
11,Cc1nc(C)n(CCNC(=O)C(C)n2ccnc2C(C)C)n1 (centres undefined),-23.7
12,Cc1cccc(S(=O)(=O)N2C[C@@H]3C[C@H](C(=O)NC4CCC4)[C@H](C2)O3)c1,5.36
13,O=C(c1ccc2cc[nH]c2c1)N1CCCN(Cc2cscn2)CC1,13.6
14,COc1ccc(CN2CCCC2c2cccc(F)c2)c(OC)c1OC (centres undefined),16
15,CC1CCN(C(=O)CSCCN2CCOCC2)CC1,85.6
16,O=C(c1cccnc1)N1CCCC2(COCCN(c3ccccc3)C2)C1 (centres undefined),29.7
17,CC(C)C(=O)N1CCCC1C(=O)Nc1ccc(F)c(F)c1 (centres undefined),21.7
18,O=C(NC[C@H]1OC[C@@H](NC2CCC(F)(F)CC2)[C@@H]1O)c1ccccc1,59.3
19,Oc1cc(CN2CCCCC2c2cccnc2)nc2c(F)cccc12 (centres undefined),54.4
20,COc1cc(-c2nc(CN(CCO)CCO)c(C)o2)ccc1F,22.5
21,CN(Cc1nccs1)C1CCN(c2ncccn2)CC1,21.5
22,CCN(C)C(=O)c1ccc(N(C)Cc2cc(-c3ccncc3)no2)nc1,5.17

row,Structure (SMILES),INHIBITION [%]
1,CCN(Cc1ccco1)C(=O)c1cc(OC)c2c(c1)OCCO2,10.3
2,CCOCc1cnc2n1CCN(C(=O)c1ccoc1C)C2C (centres undefined),48.4
3,CNC(=O)CN1CC[C@H]2CN(C(=O)c3cc[nH]n3)C[C@H]2C1,41.1
4,O=C(Cc1ccc(O)cc1)N1CCCC(O)(CN2CCOCC2)CC1 (centres undefined),30.4
5,Cn1ccnc1CN1CCN(Cc2ccc(C#N)cc2F)CC1,15.15
6,Cc1cc(C)n(CC2CCCN2C(=O)c2cccn3ccnc23)n1 (centres undefined),15.32
7,CCC(CC)C(=O)NCc1cn2cc(Br)ccc2n1,50
8,Cn1nc(C(=O)N2CCCCCC2)cc1NC(=O)c1ccccc1,26.4
9,CCOCC(O)CN1CCN(C(=O)Cc2ccccc2Cl)CC1 (centres undefined),25.6
10,Cc1ccc(CN2CC[C@H]3[C@H]2CCN3S(=O)(=O)C2CC2)s1,13.7
11,Cc1nn(C)c(N2CCOCC2)c1CNCc1ccc(C(C)O)cc1 (centres undefined),43.2
12,COc1ccc(C)c(NC(=O)NCc2ncnn2C)c1,51.1
13,Nc1nc(C2CCN(C(=O)c3cnco3)CC2)cs1,18.9
14,CNS(=O)(=O)c1cccc(C(C)NCc2ccccc2)c1 (centres undefined),11.8
15,CC(C)c1ncncc1C(=O)N1CCN(Cc2cccnc2)CC1,31.9
16,Cc1cccc(CN2C(=O)C[C@H]3[C@@H]2CCN3Cc2ccc(F)cc2)n1,-4.82
17,CNc1nc2cn(Cc3ccc(Cl)cc3)c(=O)c-2c[nH]1,-14.7
18,Cc1noc(C)c1CN1CCO[C@H]2CN(Cc3cccc(F)c3)C[C@H]21,62.9
19,Cn1cncc1CN1CCC2(CCCN2c2ncccn2)CC1,16.9
20,CCn1cc(NS(=O)(=O)c2ccc(F)cc2)c(C(=O)NCC(C)C)n1,22
21,CCc1c(C)nc2cc(C3CCN(Cc4ccc(F)cc4)C3)nn2c1O (centres undefined),66.5
